The list is not random: actives were taken first. Their share in the collection is about 0.75%.
C1s inh = human complement C1s inhibition | P09871 | purified C1s, fluorogenic AMC substrate, pooled mixtures | mean inhibition % of two 10-compound mixtures (active compounds read high), % at 5 µM (by protocol) | 62,000 tested, 0.16% active | AID 538;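 active = inhibition above 20% in each of the two 10-compound mixture wells holding the compound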
CatG inh = blocks human cathepsin G enzyme activity; inhibition, % at 5 µM (by protocol); 62,000 tested, 0.2% active; purified enzyme, AMC-tetrapeptide fluorescence, pooled mixtures;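 active = inhibition above 20% in each of the two mixture wells holding the compound; inactive = inhibition of 20% or less in either well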
mHtt clearance = mutant huntingtin protein clearance; 47,000 tested, 0.42% active; inhibition, % at 1.5 µM; HeLa Exon1htt(103Q)mCFP, aggregate imaging; zero = plate's median compound well; AID 853;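 active = inhibition of aggregate fluorescence above about 70%, also judged a hit by eye on the cell image, limit read from the data, passing the limit was not always enough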;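 note: cells exposed to compound for three days before fixation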
FXIIa inh mix = factor XIIa (human) inhibition, mixture screen; P00748; purified FXIIa, fluorogenic substrate, pooled mixtures; inhibition, % at 5 µM; 62,000 tested, 0.2% active; AID 684
Target sequence (P00748 20-372 limits assumed): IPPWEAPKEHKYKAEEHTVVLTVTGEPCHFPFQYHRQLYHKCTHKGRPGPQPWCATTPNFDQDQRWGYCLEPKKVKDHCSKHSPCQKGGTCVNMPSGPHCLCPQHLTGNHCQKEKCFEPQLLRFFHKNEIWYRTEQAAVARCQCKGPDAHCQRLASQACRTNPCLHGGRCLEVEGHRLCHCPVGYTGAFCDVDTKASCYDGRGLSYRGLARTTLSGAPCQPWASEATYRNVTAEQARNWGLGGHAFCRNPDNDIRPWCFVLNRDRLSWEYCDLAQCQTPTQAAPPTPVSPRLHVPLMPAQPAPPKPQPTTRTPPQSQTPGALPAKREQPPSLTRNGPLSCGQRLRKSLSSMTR
Target sequence (P00748 373-615 limits assumed): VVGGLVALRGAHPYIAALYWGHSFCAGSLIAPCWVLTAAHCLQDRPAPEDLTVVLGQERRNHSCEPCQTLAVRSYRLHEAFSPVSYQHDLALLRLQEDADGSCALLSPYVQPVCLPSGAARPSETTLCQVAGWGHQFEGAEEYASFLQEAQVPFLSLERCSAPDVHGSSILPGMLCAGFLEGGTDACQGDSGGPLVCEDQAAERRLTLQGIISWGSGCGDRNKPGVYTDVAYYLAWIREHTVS
WNV NS2B-NS3 inh = inhibitors of West Nile virus NS2B-NS3 protease; 65,000 tested, 0.18% active; P06935; WNV NS2B-NS3 protease, fluorogenic substrate Ex360/Em465; active compounds read low; AID 577; z-score (concentration not given with the values); in the data active = z-score below about -3
FXIa inh mix = blocks human factor XIa in pooled compound mixtures; purified FXIa, fluorogenic substrate; AID 680; inhibition, % at 5 µM; P03951; 62,000 tested, 0.19% active;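 note: each value is inhibition by a whole ten-compound pool holding the compound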
Hits are given with their value; i = inactive; nt = not tested or not shown. Cut-off read from the data, not from the text of the source, unless noted: active = inhibition above about 20% (passing the limit was not always enough); inactive = the rest.

SMILES	C1s inh	CatG inh	mHtt clearance	FXIIa inh mix	WNV NS2B-NS3 inh	FXIa inh mix
COc1cccc(C2NC(=O)NC(C)=C2C(=O)Nc2cccc(C)c2C)c1 (configuration not stated)	i	i	i	21	i	i
COc1cccc(NC(=O)N2CCN(Cc3nc4ccccc4c(=O)[nH]3)CC2)c1	i	i	nt	i	i	i
COC(=O)c1cccc(NC(=O)c2cc3sccc3n2C)c1	i	i	nt	i	i	i
COc1ccc(CC(=O)OCc2cc3ccccc3[nH]c2=O)cc1	67	i	i	i	i	i
O=C1CSC(=Nc2ccc(O)cc2)N1c1ccc(O)cc1	i	39	i	i	i	i
COc1ccc(CCNC(=O)c2c(O)c3cccc4c3n(c2=O)CC4)cc1	i	i	nt	i	-4.7	i
Cc1ccc2nc(C(O)C(O)c3nc4ccc(C)cc4[nH]3)[nH]c2c1 (configuration not stated)	i	i	nt	i	i	i
CN(C)c1nc2sc3c(c2c(=O)n1C)CC(C)(C)OC3	nt	nt	nt	nt	i	nt
Cc1nn(C(C)(C)C)c(OC(=O)c2cccs2)c1S(=O)(=O)c1ccccc1	i	i	i	i	i	i
Cc1cc(NC(=O)c2noc3c2CCc2ccccc2-3)n(-c2ccccc2)n1	i	59	nt	i	i	i
COc1ccc(OC)c(NC(=O)Cn2cc(C(=O)c3ccco3)c3ccccc32)c1	i	i	76	i	i	i
NC(=O)NC1CCCc2c1[nH]c1ccc(Cl)cc21 (configuration not stated)	i	i	nt	i	-3	i
O=C(NC1CCCC1)C1C2C=CC(C2)C1C(=O)N1CCOCC1 (configuration not stated)	i	i	78	i	i	i
CCC(=O)N1CCc2cc(Br)cc(S(=O)(=O)N3CCN(c4ccccn4)CC3)c21	i	i	nt	i	i	i
COc1ccc(CCNC(=O)c2cc(-c3ccccc3)on2)cc1OC	i	i	nt	47	i	i
COc1ccccc1-c1cc(C(=O)NCc2ccccc2)no1	i	51	i	i	i	i
[N-]=[N+]=CC(=O)CNC(=O)[C@@H](Cc1ccccc1)N1C(=O)c2ccccc2C1=O	i	i	nt	i	i	i
CC1CCN(C(=O)CSc2nnc(-c3cc4ccccc4cc3O)n2Cc2ccco2)CC1	i	i	nt	i	i	i
COc1cccc(N2C(=O)N(c3ccccc3Cl)C3CS(=O)(=O)CC32)c1 (configuration not stated)	23	i	i	i	i	i
CCc1ccc(NC(=O)c2cnn3ccccc23)cc1	nt	nt	i	nt	nt	nt
OC12CCCCC1C(c1ccc3c(c1)OCO3)N(Cc1ccc(F)cc1)CC2 (configuration not stated)	i	i	i	i	i	i
CCCCC(=O)Nc1ccc(NC(=O)c2cc(OC)c(OC)c(OC)c2)cn1	i	i	nt	i	i	i
CC(NS(=O)(=O)c1ccc(F)cc1)C(c1cccs1)N1CCN(C)CC1 (configuration not stated)	i	i	nt	i	i	i
CC(C)C(=O)N1CCN(c2ccc(NC(=O)c3cccs3)cc2)CC1	nt	nt	79	nt	nt	nt
COc1ccc(S(=O)(=O)n2nc(OC(=O)c3ccccc3)cc2N)cc1	i	35	i	i	-6.4	28
SMILES	C1s inh	CatG inh	mHtt clearance	FXIIa inh mix	WNV NS2B-NS3 inh	FXIa inh mix
CCn1cc(C(=O)Nc2cccc(C(=O)OC)c2)c(=O)c2ccc(C)nc21	i	i	nt	i	-6.2	i
O=C(CCn1cccc1)Nc1cc(F)ccc1F	i	i	i	i	i	i
CCOC(=O)N1CCN(C(=O)c2ccc3c(=O)n(Cc4ccccc4)c(=S)[nH]c3c2)CC1	i	i	nt	i	i	57
Cc1cnc(NC(=O)C(C)N2C(=O)C3CC=CCC3C2=O)s1 (configuration not stated)	i	i	nt	i	-3.4	i
COc1ccc(C2C=C(c3ccccc3)Nc3nc(CCCO)nn32)cc1 (configuration not stated)	i	i	nt	i	i	41
CC(=O)Nc1cc(OC(=O)c2ccco2)cc(OC(=O)c2ccco2)c1	i	i	nt	i	i	25
CCOC(=O)C1CCCN(CC(=O)Nc2c(C(=O)OC)[nH]c3ccc(Cl)cc23)C1 (configuration not stated)	i	i	nt	i	i	i
CCCS(=O)(=O)N1CCN(C(=O)c2cccc(OC)c2)CC1	i	i	i	i	i	i
O=c1cc(-c2ccccc2)[nH]n1-c1ccc([N+](=O)[O-])cc1	nt	nt	i	nt	nt	nt
Cc1cc(C)n(C(=O)c2ccc(NC(=O)CC(C)C)cc2)n1	i	i	90	i	i	i
CCOc1ccc2[nH]c3c(N4CCN(c5ccccn5)CC4)ncnc3c2c1	69	i	i	i	i	i
O=c1cc(-c2ccccc2)nc2nc(-c3ccccc3)[nH]n12	44	i	i	i	i	i
O=C(c1csc2c1CCCC2)n1cccn1	52	48	nt	i	i	45
COc1cccc(C(=O)Oc2cc(-c3ccccc3)no2)c1	nt	nt	i	nt	nt	nt
Cn1c(Cl)cnc1C1CC(=O)c2cc(Cl)ccc2O1 (configuration not stated)	i	i	i	i	i	i
CC(C)(C)c1cc(NC(=O)c2cccnc2)no1	i	i	78	i	i	i
COC(=O)C1=C(O)C(C(=O)OC)C(c2ccc(C)cc2)C(C#N)(C#N)C1c1ccc(C)cc1 (configuration not stated)	nt	nt	i	nt	nt	nt
Cn1c(=O)c2c(SCc3ccccn3)nc(-c3ccccc3)nc2n(C)c1=O	i	i	nt	i	i	i
Cc1ccc(Nc2nnc(SCC(=O)NCc3ccco3)s2)cc1	i	i	nt	i	i	i
O=c1cc(-c2ccccc2)nc2nc(COc3ccccc3)[nH]n12	i	i	i	i	i	i
Nc1nc(Cn2nnc(-c3ccccc3Cl)n2)nc(N2CCOCC2)n1	i	i	nt	21	i	i
Cc1cc(C)n(CCc2nc3c4ccccc4nc(SCc4ccc(C#N)cc4)n3n2)n1	i	i	nt	26	i	i
CCOC(=O)C1CCN(C(=O)c2oc3ccc(S(=O)(=O)N4CC(C)CC(C)C4)cc3c2C)CC1 (configuration not stated)	i	i	nt	i	nt	i
O=C(c1ccc(Cl)cc1)N1CCN(c2nc(N3CCCCC3)nc(N3CCCCC3)n2)CC1	i	i	nt	i	i	i
CNc1nc2sc3c(c2c(=O)n1C)CC(C)(C)SC3	i	i	nt	i	-7	i
SMILES	C1s inh	CatG inh	mHtt clearance	FXIIa inh mix	WNV NS2B-NS3 inh	FXIa inh mix
COc1ccccc1N1CCN(C(=O)CSc2nc(C)c(Cc3ccccc3)c(=O)[nH]2)CC1	i	i	80	i	i	i
O=c1oc(-c2cccnc2)nc2ccccc12	i	56	i	i	i	i
CC1Cc2ccccc2N1C(=O)CSc1nnnn1Cc1ccccc1 (configuration not stated)	i	i	nt	i	i	i
CCCN(c1ccc(C(C)C)cc1)S(=O)(=O)c1c(C)noc1C	i	i	i	35	i	i
O=C(c1cc2nc3c(c(C(F)(F)F)n2n1)CCc1ccccc1-3)N1CCN2CCCC2C1 (configuration not stated)	i	i	nt	i	i	i
COc1ccccc1-c1cc(C(=O)NCc2ccc(F)cc2)no1	i	nt	nt	i	i	i

Compound activity deposited in PubChem BioAssay by several laboratories.
